Bioassay records from PubChem.
This is a sample that favours compounds with a hit; in the whole collection about 1.6% have one here.
PABP FP inh – blocks human PABP binding to poly(A) RNA. P11940. fluorescence polarization. inhibition, % at 35 µM. 290,000 compounds, 1% hits. AID 2014;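 further: calls also rest on retests at 20 µM and on dose response follow-up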
MLLE-PAM2 inh – blocks PAM2 peptide binding to the PABP1 MLLE domain; P11940; GST-MLLE / FITC-PAM2 fluorescence polarization; inhibition, % at 20 µM; 360,000 compounds, 0.36% hits; AID 588489; in the data active means inhibition above about 35%, passing the limit was not always enough;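 further: plate controls were DMSO wells with GST-MLLE for no effect and wells lacking GST-MLLE protein for full effect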
PERK inh – human PERK inhibition, primary cell-based screen. CHO PERK-DD fusion, SEAP luminescence translation reporter. inhibition, % at 5.6 µM. 220,000 compounds, 0.17% hits. AID 1416;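 active means inhibition above the mean inhibition of all tested compounds plus 3 SD, set separately per screening campaign, cut at about 2.9% in these data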;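 further: PERK kinase domain activated by AP20187 dimerizer at 100 nM; 0% = DMSO with dimerizer and 100% = rapamycin at 8.4 µM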
eIF4E 4G PPI – inhibitors of eIF4E and eIF4G interaction in translation initiation; inhibition, % at 21.7 µM; 220,000 compounds, 0.37% hits; TR-FRET eIF4E-eIF4GI(517-606) binding, 2 h; P63073+Q04637;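 active means inhibition above about 30%, limit read from the data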;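 further: 0% = full FRET control wells and 100% = background wells lacking eIF4GI fragment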
eIF4H inh – inhibitors of RNA binding by human eIF4H | Q15056 | eIF4H fluorescence polarization binding assay | inhibition, % at 35 µM | 290,000 compounds, 0.94% hits | AID 2012;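 further: calls also rest on retests at 20 µM and on dose response follow-up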
The depositor's hits bear a star; ? = inconclusive; · = no result given; [ ] = another dose, or the depositor's remark. Unless noted, how the calls were made is not given here.

SMILES	PABP FP inh	MLLE-PAM2 inh	PERK inh	eIF4E 4G PPI	eIF4H inh
COC(=O)c1ccc(COc2ccccc2/C=C(\C#N)C(=O)Nc2ccc(C)cc2)cc1	-5	-3	0	-2	-9
COc1ccc(OC)c(NC(=O)C(C#N)=Cc2ccco2)c1	·	-17	·	·	·
NC(=O)COc1ccc(-n2cnnn2)cc1	1	2	2	22	92*
COc1cccc(C2C(C#N)=C(N)OC(C(C)(C)C)=C2C#N)c1 (stereo unspecified)	15	-1	0	1	-1
COC(=O)c1cc([N+](=O)[O-])c(-n2cncn2)c([N+](=O)[O-])c1	62*	2	1	0	71
C=CCc1cccc(C=Nc2c[nH]c(=O)[nH]c2=O)c1O	2	13	·	·	0
O=C1NC(=O)C(c2ccccc2[N+](=O)[O-])=C1Nc1ccc(O)c(Cl)c1	40*	27	·	·	67*
O=[N+]([O-])c1ccc(/C=[N+](\[O-])[C@@H]2CCCC[C@@H]2/[N+]([O-])=C/c2ccc([N+](=O)[O-])o2)o1	48*	5	·	·	81*
CC(NC(=O)c1cc(S(=O)(=O)N(C)C)ccc1Cl)c1ccc(-n2ccnc2)cc1 (stereo unspecified)	-2	0	·	·	-7
CCSC1(SCC)N=C(N)C2(C#N)C(c3ccccc3)NC3=C(CCC3)C12C#N (stereo unspecified)	75*	2	1	-28	72*
COC(=O)c1sc2nc(-c3ccco3)ccc2c1N	17	19	0	3	55*
Nc1nonc1C(=O)N/N=C/c1ccc(-c2cccc(C(=O)O)c2)o1	-12	·	-1	-1	55*
O=C1NC(=Nc2ccc3ccccc3c2)S/C1=C/c1ccco1	-6	-78	0	7	80*
CCCCCCCCCC(=O)NNC(=O)c1c(O)c2ccccc2n(CC)c1=O	2	-5	1	-4	19
O=C(O)CCCCCN1C(=O)/C(=C\c2ccc(-c3ccc(Cl)cc3)o2)SC1=S	36*	-125	0	24	54*
CCC(C)[C@@H](C(=O)NCC1CCC(C(=O)O)CC1)n1nnc2ccccc2c1=O (stereo partly specified)	9	-13	2.9*	7	-8
N#Cc1ccsc1NC(=O)c1ccc(Cl)c([N+](=O)[O-])c1	8	7	4.3*	-1	-4
CCn1c(N)c(C(=O)NCc2cccnc2)sc1=S	-2	38	0	-6	1
Nc1ccn(Cc2ccccc2)n1	8	-8	1	0	-9
CCOC(=O)N1CCN(C(=O)C2CCN(C(=O)c3cc(OC)cc(OC)c3)CC2)CC1	15	-9	-1	5	3
Cc1ccc(C)n1-c1ccc(C(=O)O)cc1	51*	·	2	13	91*
Cc1cc(=O)[nH]c(SCC(=O)N2CCCc3ccccc32)n1	3	24	0	1	-5
Cc1ccc(S(=O)(=O)/N=C2\C=C(NS(=O)(=O)c3ccccc3)C(=O)c3ccccc32)cc1	·	6	·	·	·
Nc1cc2nc3ccccc3oc-2cc1=O	78*	12	0	3	92
COC(=O)/C=c1/s/c(=C(/C#N)C(=O)NCc2ccccc2)n(-c2ccccc2)c1=O	82*	-40	0	-2	111*
SMILES	PABP FP inh	MLLE-PAM2 inh	PERK inh	eIF4E 4G PPI	eIF4H inh
COc1ccc(-c2csc(C(O)c3cccnc3)n2)cn1 (stereo unspecified)	·	-5	·	·	·
CCOC(=O)C1Nc2ccc(C(=O)O)cc2C2C=CCC12 (stereo unspecified)	94*	50*	·	·	96*
O=C1C(Cl)=C(N2CCCCC2)C(=O)C(Cl)=C1c1cnc(N2CCCCC2)s1	-8	48*	0	37*[fluorescence artefact?]	?
O=C(CSc1nncc2ccccc12)N1CCOCC1	17	42*	1	-2	-6
Cc1cc(C)n2nc(C(=O)NCc3ccccc3)nc2n1	2	-8	0	-2	-1
O=C1CC(NCc2ccncc2)C(=O)N1c1ccccc1 (stereo unspecified)	-2	-1	0	9	-13
COc1ccc(OC)c(N=c2oc3cc(O)ccc3cc2C(N)=O)c1	-7	-3	0	0	6
CC(=O)Nc1ccc(S(=O)(=O)N2CCN(C)CC2)cc1	0	2	3.1*	3	-3
O=C(NC1=NCCS1)c1csc2ccccc12	-8	36*	1	8	-4
Cc1ccc(NC2=CC(=O)CC(C)(C)C2)cc1F	-9	-2	·	·	0
Cc1ccc(NC(=O)CCSc2nnc(-c3ccco3)o2)cc1	12	8	0	-1	2
CCC(C)Nc1nnnc2c1sc1nc3c(cc12)COC(C)(C)C3 (stereo unspecified)	-2	-5	1	1	85*
Cc1ccc2c(c1)sc(C)[n+]2CCCS(=O)(=O)[O-]	32	48*	0	-4	1
Cc1c(O)cc2n(c1=O)-c1ccc(Cl)cc1C2(C)C	2	2	0	0	1
COc1ccc(N/C=C2/Sc3ccccc3NC2=O)cc1	13	28	0	-1	2
OC(CNCc1cccc(Cl)c1)c1ccccc1 (stereo unspecified)	-5	11	3	-6	-5
O=C(N/N=C/c1ccc(-c2ccc(Cl)c(C(=O)O)c2)o1)c1cc2c(ccc3ccccc32)o1	76*	-7	-1	25	76*
CCN(CC(O)CON=C1c2ccccc2-c2ccccc21)S(=O)(=O)c1ccc(C)cc1 (stereo unspecified)	1.5*	14	0	2	80*
Cc1cc2nc(C3CCN(Cc4nnnn4Cc4ccccc4)CC3)[nH]c2cc1C	-14	-7	-1	0	3
C[C@]12C[C@H](O)[C@H]3[C@@H](CCC4=CC(=O)CC[C@@]43C)[C@@H]1CC[C@@H]2C(=O)CO	118	1	2	-2	5.2*
O=C1CC(c2ccco2)CC(O)=C1C=Nc1cc(Cl)ccc1O (stereo unspecified)	77*	8	2	-1	92*
COC(=O)C1=C(C)N=c2s/c(=C/c3ccoc3)c(=O)n2C1c1ccccc1 (stereo unspecified)	105*	-115	0	9	83*
COc1ccc(C(=O)CSc2ccc(-c3ccccc3)nn2)cc1	-1	5	0	2	-12
FC(F)(F)c1cc(C(F)(F)F)c2ccc(Oc3ccccc3)nc2n1	-4	1	0	13	1
Cc1nnc(SCC(=O)Nc2sccc2C#N)n1Cc1ccccc1	70*	-12	-1	4	29*
COc1ccccc1NS(=O)(=O)c1cc(C(=O)N2CCCCCC2)ccc1C	·	13	·	·	·
S=C1NC[C@H](CC2CCCCC2)N1CCCCC1CCCCC1	8	-14	·	31*	-4
Fc1ccc(CNC(=S)Nc2ccc(OC(F)F)cc2)cc1	47	-34	1	2	-2
O=C(c1cnn2c(C(F)(F)F)cc(-c3ccco3)nc12)N1CCCCCC1	-6	3	-1	-5	1
Clc1ccc(OCCCCSc2ncccn2)cc1	120	38*	-1	1	127
